Bioassay records as filed in PubChem.
Cycloheximide cs: counter-screen hit for Shiga toxin inhibitors, cycloheximide; cell reporter, cycloheximide protein synthesis inhibition counterscreen; 12% of 300,000 active; max response, %; in the data active means max response mostly above about 13%, no sharp cut-off; inactive means mostly below about 14%; further: read at 38.3 µM for the half of the compounds with a filed dose
Pf growth 48h: P. falciparum growth inhibition at 48 hours (one generation). P. falciparum luciferase growth in erythrocytes, 48 h. Potency, µM (titrated, usually from 28.7 µM), hits mostly inhibitors. 5.9% of 310,000 active. AID 504832
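Growth was read as firefly luciferase luminescence after a 48 h, 37 C, 5% CO2 exposure of compounds to reporter-bearing P. falciparum cultures (0.1% parasitemia, 2% hematocrit final) in Albumax-supplemented RPMI 1640.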
Shiga toxin inh: Shiga toxin inhibition | Vero cells, Shiga toxin protein synthesis inhibition reporter | inhibition, % at 38.7 µM | 9.2% of 290,000 active; in the data active means inhibition mostly above about 28%, no sharp cut-off; inactive means mostly below about 43%
AMA1-RON2 inh: disrupts binding of P. falciparum AMA1 to RON2; AlphaScreen AMA1-biotinylated RON2 peptide binding; 0.2% of 360,000 active; Potency, µM (doses to about 58.2 µM), most hits filed as inhibitors; further: nearly all actives have a fitted effect of over 45% in size
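AMA1 (3D7) with his tag at 25 nM final met compounds first, then biotinylated RON2 peptide at 25 nM; detection used donor plus acceptor beads, 10 µg/mL apiece, read by AlphaScreen after 30 min at room temperature.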
SARS PLP yeast: blocks SARS-CoV papain-like protease in a yeast assay | 0.19% of 330,000 active | S. cerevisiae expressing SARS-CoV PLpro, growth rescue | Potency, µM (doses to about 32.9 µM), most hits filed as activators; calls by dose curve; further: nearly all actives have a fitted effect of over 55% in size
Pf growth 96h: inhibits malaria parasite growth, 96 h; 6.9% of 320,000 active; Potency, µM (top dose mostly 28.7 µM), most hits filed as inhibitors; P. falciparum luciferase reporter growth, 96 h
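Two-generation exposure (96 h) targets delayed-death phenotype. Reporter parasites carrying integrated firefly luciferase, in red cells at 2% hematocrit and 0.05% parasitemia final, kept at 37 C, 5% CO2; luminescence loss indicates inhibition.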
Of the large screens only hits and unclear results are named; the others gave an inactive call; ! = not active in a repeat. Sampled rows, rich in hits. Any-hit rate of the full collection: about 19%. Unless noted, the call rests on the fitted dose curve; in most records, active means well fitted curve in the direction sought with a large enough effect; inconclusive means small, poorly fitted or top-dose-only effect, or another doubt; inactive means no such curve, though single readings can be large; an effect the other way counts as inactive or inconclusive.

COc1ccccc1N(CC(O)COc1c(C)cc(C)cc1C)S(=O)(=O)c1ccccc1 (stereo not drawn)	Pf growth 48h 12µM, Pf growth 96h 13µM
OC(CNCc1ccc(-c2ccccc2)cc1)c1ccccc1 (stereo not drawn)	Pf growth 48h inconclusive
C=CCOC(=O)CCCC(=O)NC1CCCCC1	Shiga toxin inh active
COc1ccc(Nc2nccc(-c3ccc(C#N)cc3)n2)cc1	Pf growth 96h 5.9µM
CC(C)(C)c1ccc(CC(=O)N2CCC2(C)C(=O)NCCC#N)cc1 (stereo not drawn)	none (no result: Cycloheximide cs, Pf growth 48h, Shiga toxin inh, SARS PLP yeast, Pf growth 96h)
COC(=O)[C@H](Cc1ccccc1)NC(=O)N1CCN(c2ccc(F)cc2)CC1	Pf growth 48h inconclusive
CCN(CC)S(=O)(=O)c1ccc2[nH]cc(C(=O)NCCN3CCCCC3C)c(=O)c2c1 (stereo not drawn)	Pf growth 48h 4.1µM (no result: Pf growth 96h)
Cc1csc2c(N3CCCCC3)ncnc12	Cycloheximide cs 30
COc1ccc(S(=O)(=O)NCCc2nnc3ccc(SCC(=O)Nc4nc(C)cs4)nn23)cc1	Pf growth 96h inconclusive
O=C(NC(=S)Nc1ccc(S(=O)(=O)N2CCCCC2)cc1)c1ccc(Cl)cc1	none (no result: Pf growth 48h)
Cc1nnc2ccc(-c3ccc(NC(=O)Cc4cccs4)cc3)nn12	Pf growth 96h 9.3µM
CN(C)CCCNc1nc(N)c([N+](=O)[O-])c(NC2CCCCC2)n1	none
Oc1cc(Nc2ccc(N3CCCCC3)cc2)cc2cccnc12	Pf growth 48h 0.1µM, Pf growth 96h 0.093µM (no result: Cycloheximide cs, Shiga toxin inh, AMA1-RON2 inh)
O=[N+]([O-])c1ccc(OCC(O)CN(C2CCCCC2)C2CCCCC2)cc1 (stereo not drawn)	Pf growth 48h inconclusive, Pf growth 96h inconclusive
COc1ccc(N=c2oc3ccccc3cc2C(=O)Nc2ccccn2)cc1OC	Cycloheximide cs 52, Shiga toxin inh 98, Pf growth 96h inconclusive (no result: AMA1-RON2 inh)
CC(=O)Nc1ccc(CN2C(=O)C(Cc3ccccc3)ON=C2c2cccc(F)c2)cc1 (stereo not drawn)	none (no result: Cycloheximide cs, Pf growth 48h, Shiga toxin inh, SARS PLP yeast, Pf growth 96h)
CCCN1CCCc2cc(CN(CCCN3CCOCC3)C(=O)Nc3ccc(OCC)cc3)ccc21	AMA1-RON2 inh 27µM, Pf growth 96h 5.9µM (no result: Pf growth 48h)
O=C(CC1COc2ccccc2O1)NCCc1ccccc1 (stereo not drawn)	Cycloheximide cs 52, Shiga toxin inh 64
CCC(C)[C@H](NC(=O)N1CCN(c2cccc(C(F)(F)F)c2)CC1)C(=O)OC (stereo partly drawn)	Pf growth 96h 5.22µM (no result: Pf growth 48h)
O=C1CCCN1CC(=O)N1CCCC(N2CCN(c3cccc(Cl)c3)CC2)C1 (stereo not drawn)	Cycloheximide cs 29.9, Shiga toxin inh 43.7, Pf growth 96h inconclusive
Cc1ccc(N=Cc2nc(-c3ccc(C)cc3)oc2O)cc1	Cycloheximide cs 27, Shiga toxin inh 97
Cc1sc2ncnc(N3CCC(C(=O)Nc4nc(-c5ccc(F)cc5)cs4)CC3)c2c1C	Pf growth 48h inconclusive, Pf growth 96h inconclusive (no result: Cycloheximide cs, Shiga toxin inh)
COc1cc(C2C(C#N)=C(N)Oc3c2ccc2ccccc32)ccc1OCC(=O)Nc1ccc(C)cc1 (stereo not drawn)	Pf growth 48h 10µM
COc1ccc(C(CNC(=O)c2cccc(N(C)C)c2)N2CCCC2)cc1 (stereo not drawn)	Pf growth 48h 10µM, AMA1-RON2 inh inconclusive, Pf growth 96h inconclusive
COc1cc(OC)c2c(OC)cccc2n1	none
COc1ccc(N=C2NC(=O)/C(=C/C=C/c3ccccc3)S2)cc1	Pf growth 48h 7.4µM, Pf growth 96h 6.6µM
Cc1cccc(NC(=O)NC2CCCCCCC2)c1	Cycloheximide cs 41, Shiga toxin inh 93
Cn1ccc(NC(=O)c2ccc(Cl)cc2)n1	none (no result: Cycloheximide cs, Shiga toxin inh)
COc1cc(NC(=O)c2ccccc2)c(OC)cc1NC(=O)CN1C(=O)NC2(CCCCC2C)C1=O (stereo not drawn)	Pf growth 48h inconclusive, Pf growth 96h inconclusive (no result: Cycloheximide cs, Shiga toxin inh)
CSc1ncccc1C(=O)N1CCCC(N2CCN(c3ccccc3C)CC2)C1 (stereo not drawn)	none (no result: Cycloheximide cs, Pf growth 48h, Shiga toxin inh, SARS PLP yeast, Pf growth 96h)
COc1ccc(C(=O)N2CCN(c3ccc(C)cc3)CC2)cc1OC	SARS PLP yeast inconclusive, Pf growth 96h inconclusive (no result: Pf growth 48h)
Cc1ccc(C(=O)NC(=S)NCCCN2CCOCC2)cc1	Shiga toxin inh 50
COc1ccc(C(c2c(C)[nH]n(-c3ccccc3)c2=O)c2c(C)[nH]n(-c3ccccc3)c2=O)cc1OC	SARS PLP yeast 13µM, Pf growth 96h inconclusive
Cc1cc(/C=C2/C(=N)N3C(c4ccccc4)=CSC3=NC2=O)c(C)n1-c1ccccc1	Cycloheximide cs 20
CC(OC(=O)C1CCCCC1)C(=O)Nc1ccc(S(N)(=O)=O)cc1 (stereo not drawn)	none (no result: Cycloheximide cs, Shiga toxin inh)
COc1ccc(C(CNC(=O)c2cccc(S(=O)(=O)Nc3ccccc3OC)c2)N2CCCCC2)cc1 (stereo not drawn)	none (no result: Cycloheximide cs, Pf growth 48h, Shiga toxin inh, SARS PLP yeast, Pf growth 96h)
O=S(=O)(c1ccc(Br)cc1)N1CCCN(Cc2ccccc2F)CC1	Pf growth 96h 6.6µM
CCOC(=O)N1CCC(=C2c3ccc(Cl)cc3CCc3cccnc32)CC1	Pf growth 48h 12µM, Pf growth 96h 10µM!
O=C(CN1CCN(c2ccccc2O)CC1)Nc1ccc([N+](=O)[O-])cc1Br	Pf growth 48h inconclusive, Pf growth 96h inconclusive
CSC1=NC(C(Cl)(Cl)Cl)N=C(c2ccc(C)cc2)N1 (stereo not drawn)	Pf growth 48h 12µM, Pf growth 96h inconclusive
O=C(COC(=O)CNS(=O)(=O)c1cccc(Br)c1)NC(=O)Nc1ccc2c(c1)OCCO2	Cycloheximide cs 35, Shiga toxin inh 63
COCC1CCCCN1C(=O)C1CCN(c2nc(-c3ccccc3)nc3c2CCC3)CC1 (stereo not drawn)	Pf growth 48h 9.28µM
C#C[C@]1(O)CC[C@H]2[C@@H]3CCC4=CCCC[C@@H]4[C@H]3C(=C)C[C@@]21CC	Pf growth 48h inconclusive, Pf growth 96h 9.5µM (no result: Cycloheximide cs, Shiga toxin inh, AMA1-RON2 inh, SARS PLP yeast)
CCOc1cc(CNc2cccc3[nH]c(C)nc23)ccc1OC	Pf growth 48h 12µM
CN(CC(=O)NCCc1ccc(Cl)cc1)S(=O)(=O)c1ccc2c(c1)c(=O)n(C)c(=O)n2C	Pf growth 96h 13µM (no result: Pf growth 48h)
Cc1onc(-c2ccccc2)c1C(=O)N1CCN(c2ccccc2F)CC1	Pf growth 96h inconclusive
Cc1cc(NC(=O)CCC(=O)N(c2ccc(F)cc2)C(C(=O)NC2CCCC2)c2ccc(C)o2)no1 (stereo not drawn)	Pf growth 48h 9.28µM
N#CC1(NC(=O)CN2C(=O)NC3(CCCCCC3)C2=O)CCCCC1	none (no result: Cycloheximide cs, Shiga toxin inh)
COc1cc(CC(NC(C)=O)C(=O)NC2CCN(c3c(Cc4ccccc4)c(C)nc4ncnn34)CC2)cc(OC)c1 (stereo not drawn)	Pf growth 48h inconclusive
COc1ccc(/C=C/C(=O)Oc2cc(C)[nH]c(=O)c2[N+](=O)[O-])cc1OC	Cycloheximide cs 59, Shiga toxin inh 164
CC(C)(C)c1ccccc1OCCCCCNCCO	Pf growth 48h 4.15µM
CN(Cc1ccccc1)Cc1nc2c(c(=O)n(C)c(=O)n2C)n1Cc1ccc(F)cc1	Pf growth 48h 12µM, Pf growth 96h 12µM
CN(C)S(=O)(=O)N1CCC(Oc2cccc(C(=O)NC3CCOC3)c2)CC1 (stereo not drawn)	Cycloheximide cs 14.6
Cc1cc(C)n(CC(=O)NC2CCCc3c2cnn3-c2ccc(C)c(C)c2)n1 (stereo not drawn)	Cycloheximide cs 38.1, Shiga toxin inh 54.4, Pf growth 96h inconclusive
